Bioassay records from PubChem BioAssay.
A selection: hits, their analogues and other compounds. The true share with any hit is near 7.2%.
FLuc inh: inhibitors of firefly luciferase; hit rate 2.2% among 72,000; purified firefly luciferase, luminescence, 8 min; Potency, µM (titrated, usually from 57.1 µM), for the others: at the top dose activity change, negative = inhibition, usual class: inhibitors; P08659; AID 411; note: % is set by controls: 0 for no effect and ±100 for the full control effect; nearly all actives have a fitted effect of over 40% in size
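Inhibition of light generation by firefly luciferase from ATP and luciferin was profiled with concentration-response curves per sample, ATP held at 10 uM within the enzyme's linear range. Plates were read by luminescence after an 8-minute ambient incubation.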
Tau fil binding: binds recombinant human tau filaments. P10636. recombinant tau filaments, thioflavin S fluorescence, 15 h; filaments grown with octadecylsulfate alongside compound. Potency, µM (highest dose often 57.1 µM), for inactives: top-dose activity change, negative = inhibition. hit rate 2% among 71,000. AID 596;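 note: % is set by controls: 0 for no effect and ±100 for the full control effect; actives lower thioflavin S fluorescence by blocking filaments or displacing dye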
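Tau 2 uM in ThS buffer dispensed; compound added; 60 uM ODS added (finals 1 uM tau, 30 uM ODS); 15 h 37 C; fluor ex450/em510.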
HEK293 cAMP cs: parental HEK293 cAMP activation (counter-screen) | parental HEK293 CNG cAMP sensor, membrane potential fluorescence | Potency, µM (doses to about 57.1 µM), inactives show top-dose activation, usual class: activators | hit rate 2.5% among 73,000; note: % of control where 0% means no effect; nearly all actives have a fitted effect of over 55% in size
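Counterscreen for endogenous-receptor signalling: CNG-channel HEK 293 cells report cAMP rise by membrane depolarization. After 60 min dye equilibration with 100 uM RO 20-1724, compounds incubated 30 min before bottom-read fluorescence at 590 nm.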
PK Bst: pyruvate kinase (B. stearothermophilus) modulation. hit rate 1.2% among 51,000. Potency, µM. purified pyruvate kinase, luminescence ATP production; ribose 5-phosphate activator present at AC10. AID 361; in the data active = potency below about 11 µM; inconclusive = mostly about 12 µM to 25 µM;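 the screen sought inhibitors and activators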;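 note: scaled between full activation by ribose 5 phosphate and full inhibition by luteolin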
TSHR ag: TSH receptor (human) agonism; HEK293-CNG-TSHR cells (CNG channel as cAMP sensor), membrane potential dye, cAMP; Potency, µM (highest dose often 57.1 µM), without a hit: at the highest dose activation, hits mostly activators; hit rate 0.48% among 73,000; AID 926; active = well fitted activation curve with a large enough effect in the main read-out, with a control signal flat, not every such curve was filed as active; inconclusive = small, poorly fitted or top-dose-only effect, or a change in a side signal; inactive = no such curve, though single readings can be large or run the other way; % of control where 0% means no effect;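 note: the control signal comes from parental cells without the receptor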
Target sequence (P16473 whole entry, looked up): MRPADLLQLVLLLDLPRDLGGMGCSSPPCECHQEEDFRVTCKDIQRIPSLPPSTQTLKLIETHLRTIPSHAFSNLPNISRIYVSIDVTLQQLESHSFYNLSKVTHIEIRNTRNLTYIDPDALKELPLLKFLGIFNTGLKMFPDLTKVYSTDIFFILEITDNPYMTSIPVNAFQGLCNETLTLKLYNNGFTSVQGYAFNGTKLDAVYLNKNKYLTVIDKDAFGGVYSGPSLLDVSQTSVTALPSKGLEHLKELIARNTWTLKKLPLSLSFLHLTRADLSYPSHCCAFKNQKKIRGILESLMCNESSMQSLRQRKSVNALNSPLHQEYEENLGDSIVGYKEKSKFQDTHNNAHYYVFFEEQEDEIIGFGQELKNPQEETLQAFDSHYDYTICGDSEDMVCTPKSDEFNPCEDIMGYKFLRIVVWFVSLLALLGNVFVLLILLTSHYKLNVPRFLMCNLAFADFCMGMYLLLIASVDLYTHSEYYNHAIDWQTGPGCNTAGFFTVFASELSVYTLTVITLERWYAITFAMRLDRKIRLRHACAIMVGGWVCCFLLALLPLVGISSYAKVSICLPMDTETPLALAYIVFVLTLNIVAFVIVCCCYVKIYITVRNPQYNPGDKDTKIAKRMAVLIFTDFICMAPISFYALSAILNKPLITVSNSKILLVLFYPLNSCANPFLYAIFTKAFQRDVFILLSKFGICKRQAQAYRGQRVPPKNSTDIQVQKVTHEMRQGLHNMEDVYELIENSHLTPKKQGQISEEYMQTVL
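HEK 293 cells stably expressing TSHR and a modified CNG channel, with CNG-only parental cells as counterscreen, were preloaded 60 min at room temperature with membrane potential dye containing 100 uM RO 20-1724. Compound exposure was 30 min, and depolarization was read as fluorescence at 590 nm.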
ERK AVP inh: blocks ERK signaling stimulated by vasopressin | HEK293-V1b, vasopressin-stimulated pERK AlphaScreen | Potency, µM (doses to about 57.5 µM), for the others: at the highest dose activity, negative = inhibition, most hits filed as inhibitors | hit rate 0.99% among 72,000; note: % is set by controls: 0 for no effect and ±100 for the full control effect; nearly all actives have a fitted effect of over 55% in size
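Phosphorylated ERK1/2 detected via AlphaScreen bead proximity in lysates of V1b-expressing HEK293 cells given 25 nM vasopressin for 5 min after 30 min compound exposure (37 °C). AC50 from Hill equation; basal DMSO 0%, vasopressin 100%.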
* hit, by the source's call; [ ] = remark or other dose. Unless noted, calls come from the whole dose curve; as a rule, active = well fitted curve in the direction sought with a large enough effect; inconclusive = small, poorly fitted or top-dose-only effect, or another doubt; inactive = no such curve, though single readings can be large; an effect the other way counts as inactive or inconclusive. Potency is the fitted concentration of half-maximal effect.

Results for CCn1c(C(=O)N2CCCC(C(=O)O)C2)cc2sccc21 (stereo not given) ?
FLuc inh: 0%; Tau fil binding: -5%; HEK293 cAMP cs: 3%; PK Bst: >57; TSHR ag: 9%; ERK AVP inh: -1%

How did C(=N/Nc1ccccn1)/c1cccnc1 do in these assays?
FLuc inh: 2%[11.4 µM]; Tau fil binding: -4%[11.4 µM]; HEK293 cAMP cs: -4%[11.4 µM]; TSHR ag: -2%[11.4 µM]; ERK AVP inh: -13%[11.5 µM]

How did COc1ncc2nc(-c3cn(C)c4ccccc34)c(=O)n(CCC#N)c2n1 do in these assays?
FLuc inh: 0%[11.4 µM]; Tau fil binding: 64%; HEK293 cAMP cs: 13%; TSHR ag: 2%; ERK AVP inh: -7%

Results for COCCn1c(=O)c(-c2cc(F)cc(F)c2)nc2cnc(OCc3ccccc3)nc21 ?
FLuc inh: 1%[11.4 µM]; Tau fil binding: -27%; HEK293 cAMP cs: 4%; TSHR ag: -6%; ERK AVP inh: -4%

Results for CCCCCN=c1ccn(Cc2ccccc2)c2ccccc12 ?
FLuc inh: 25µM*; Tau fil binding: 81%; HEK293 cAMP cs: 16µM*; TSHR ag: inconclusive; ERK AVP inh: inconclusive

What do the screens show for `CCCCOc1ccc(C(=O)O)cc1`?
FLuc inh: 2%; Tau fil binding: -2%; HEK293 cAMP cs: 6%; PK Bst: >57; TSHR ag: -2%; ERK AVP inh: 12%

Results for O=C(Cc1cccs1)Nc1nc(-c2ccccc2)cs1 ?
FLuc inh: -11%; Tau fil binding: -5%; HEK293 cAMP cs: 29%; TSHR ag: 22%; ERK AVP inh: 10µM*

Results for CC[n+]1ccc(C)c2cc(S(=O)C(F)(F)F)ccc21 (stereo not given) ?
FLuc inh: 2%; Tau fil binding: 6.3µM*; HEK293 cAMP cs: -7%; PK Bst: >57; TSHR ag: -2%[11.4 µM]; ERK AVP inh: -2%

What do the screens show for `O=c1c(-c2ccc(F)cc2)nc2cnc(N3CCNCC3)nc2n1-c1ccccc1`?
FLuc inh: -2%[11.4 µM]; Tau fil binding: 27%; HEK293 cAMP cs: -19%; TSHR ag: -32%; ERK AVP inh: inconclusive

What do the screens show for `CCOC(=O)c1cc(NC(=O)NCc2ccco2)c(C)nc1C`?
FLuc inh: 1%; Tau fil binding: -6%; HEK293 cAMP cs: -7%[2.29 µM]; PK Bst: >57; TSHR ag: 10µM*; ERK AVP inh: -10%

Results for CC(C)(C)C(=O)/C=C(N)/C=C/c1ccccc1 ?
FLuc inh: -18%; Tau fil binding: 25µM*; HEK293 cAMP cs: inconclusive; TSHR ag: inconclusive; ERK AVP inh: 3%

How did N#CCCn1c(=O)c(-c2cccc(C#N)c2)nc2cnc(Oc3cccc(Cl)c3)nc21 do in these assays?
FLuc inh: 3%[11.4 µM]; Tau fil binding: -8%; HEK293 cAMP cs: 6%; TSHR ag: -23%; ERK AVP inh: -2%

Results for CCC(C)(C(=O)NC1CCCCC1)N(Cc1ccco1)C(=O)c1ccc2c(c1)OCO2 (stereo not given) ?
FLuc inh: 2%; Tau fil binding: 10%; HEK293 cAMP cs: 7.9µM*; PK Bst: >57; TSHR ag: inconclusive; ERK AVP inh: -16%

Results for CS(=O)(=O)Nc1ccc([N+](=O)[O-])cc1OC1CCCCC1 ?
FLuc inh: -2%; Tau fil binding: inconclusive; HEK293 cAMP cs: inconclusive; TSHR ag: inconclusive; ERK AVP inh: 10%

How did CN[C@]1(C)[C@H]2CC[C@@H](C2)C1(C)C do in these assays?
FLuc inh: 1%[25.5 µM]; Tau fil binding: -3%[25.6 µM]; HEK293 cAMP cs: 6%[25.6 µM]; TSHR ag: 5%[25.6 µM]; ERK AVP inh: 1%[25.7 µM]

What do the screens show for `COc1ccc(C(=O)Nc2ccccc2C(N)=O)cc1`?
FLuc inh: 13µM*; Tau fil binding: -1%; HEK293 cAMP cs: -3%; PK Bst: inactive; TSHR ag: 4%; ERK AVP inh: -5%

What do the screens show for `COC(=O)c1ccc(-n2nnnc2SCc2ccccc2OC)cc1`?
FLuc inh: 0%; Tau fil binding: 19%; HEK293 cAMP cs: 16µM*; PK Bst: >57; TSHR ag: inconclusive; ERK AVP inh: 72%

What do the screens show for `C/C(CCC(=O)OC[C@@H]1O[C@H](C#Cc2ccccc2)C=C[C@@H]1Oc1ccc(C)cc1)=N/O[C@@H](C)c1cc(-c2c(C)cc(C)cc2C)no1`?
FLuc inh: 0%[11.4 µM]; HEK293 cAMP cs: 0%[11.4 µM]; TSHR ag: 1%[11.4 µM]; ERK AVP inh: 3%[11.5 µM]

How did c1ccc(-c2noc(-c3ccc4ccccc4c3)n2)nc1 do in these assays?
FLuc inh: 0.2µM*; Tau fil binding: 112%; HEK293 cAMP cs: 24%; PK Bst: 0.16*; ERK AVP inh: -24%

Results for COc1ccc(-c2cc(C(=O)OCC(=O)N3CCCC3)c3ccccc3n2)cc1 ?
FLuc inh: 20µM*; Tau fil binding: -25%; HEK293 cAMP cs: 27%; PK Bst: 10*; TSHR ag: 5%; ERK AVP inh: inconclusive

How did c1ccc(OCCSc2nnnn2C2CCCCC2)cc1 do in these assays?
FLuc inh: inconclusive; Tau fil binding: -8%; HEK293 cAMP cs: 25µM*; TSHR ag: inconclusive; ERK AVP inh: -4%

What do the screens show for `COc1ccc(-c2coc3cc(O)ccc3c2=O)c(O)c1O`?
ERK AVP inh: -4%

How did CCc1nc(OCCN(CC)CC)c2oc3ccccc3c2n1 do in these assays?
FLuc inh: 1%; Tau fil binding: 8%; HEK293 cAMP cs: 15%; PK Bst: >57; TSHR ag: 13%; ERK AVP inh: -18%

Results for C=CCn1c(SCc2nc3ccccc3c(=O)[nH]2)nnc1-c1cc2cc(Cl)ccc2o1 ?
FLuc inh: 0%; Tau fil binding: 160%; HEK293 cAMP cs: 32µM*; PK Bst: >57; TSHR ag: inconclusive; ERK AVP inh: -20%

How did C=CCSc1nc2ccccc2c(=O)n1Cc1ccco1 do in these assays?
FLuc inh: 4%[11.4 µM]; Tau fil binding: 3%[11.4 µM]; HEK293 cAMP cs: 8%[11.4 µM]; TSHR ag: 10%[11.4 µM]; ERK AVP inh: -15%[11.5 µM]

How did Cc1cc(NC(=O)Cc2cccs2)no1 do in these assays?
FLuc inh: 0%; Tau fil binding: 16µM*; HEK293 cAMP cs: 0%; PK Bst: >57; TSHR ag: -12%; ERK AVP inh: -21%

Results for Nc1nc2nccc(-c3ccc(Cl)cc3)n2n1 ?
FLuc inh: inconclusive; Tau fil binding: 1%; HEK293 cAMP cs: 2%; PK Bst: 6*; TSHR ag: -8%; ERK AVP inh: -8%

How did O=C(N1CCOCC1)C1(c2ccccc2)CCCCC1 do in these assays?
FLuc inh: -2%; Tau fil binding: 8%; HEK293 cAMP cs: 10%; PK Bst: >57; TSHR ag: -9%; ERK AVP inh: -4%
